Records with an inconclusive call do not appear. Entries that show only a call come without a potency. Unmarked numbers belong to inactive results. The source made the active and inactive calls. Unless noted, calls come from the whole dose curve.
Columns and labels:
[1] = qHTS assay to identify small molecule antagonists of the peroxisome proliferator-activated receptor delta (PPARd) signaling pathway - cell viability counter screen (AID 743213; active = well fitted curve in the direction sought with a large enough effect in the repeat runs; an effect the other way counts as inactive or inconclusive; note: nearly all actives have a fitted effect of over 50% in size)
Outline: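 Same-well viability: cells pre-incubated 5 h, dosed with compound plus 300 nM L165041, kept 17 h at 37 C, FRET substrate 2 h RT, then CellTiter-Glo 30 min RT and luminescence.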

[2] = qHTS assay to identify small molecule agonists of the farnesoid-X-receptor (FXR) signaling pathway - cell viability counter screen (AID 743218; active = well fitted curve in the direction sought with a large enough effect in the repeat runs; an effect the other way counts as inactive or inconclusive; note: nearly all actives have a fitted effect of over 45% in size)
Outline: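 Viability of FXR-bla HEK 293T cells is measured by ATP-based CellTiter-Glo luminescence following 16 h compound treatment at 37 C and a prior 2 h room-temperature beta-lactamase substrate step.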

[3] = target: Vitamin D3 receptor (Homo sapiens) (UniProt P11473); test: qHTS assay to identify small molecule agonists of the vitamin D receptor (VDR) signaling pathway (AID 743222)
Outline: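 Fluorescence from cleaved LiveBLAzer B/G FRET substrate served as readout. VDR-bla cells had been treated 16 h at 37C with test compounds in DMSO, following a 4 h settling period, and substrate was loaded for 2 h at RT.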

[4] = target: Vitamin D3 receptor (Homo sapiens) (UniProt P11473); test: qHTS assay to identify small molecule antagonists of the vitamin D receptor (VDR) signaling pathway (AID 743223; active = well fitted inhibition curve with a large enough effect in the signal ratio in the repeat runs, not every such curve was filed as active; the % refers to the signal ratio)
Outline: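 Antagonist mode uses 1alpha,25-dihydroxyvitamin D3 at 3 nM final as stimulus. VDR-bla cells receive compounds in DMSO, incubate 16 h at 37C, then a beta-lactamase FRET substrate for 2 h at room temperature before fluorescence measurement.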

[5] = qHTS assay to identify small molecule agonists of the vitamin D receptor (VDR) signaling pathway - cell viability counter screen (AID 743224; active = well fitted curve in the direction sought with a large enough effect in the repeat runs; an effect the other way counts as inactive or inconclusive; note: series mostly up to about 63 µM; nearly all actives have a fitted effect of over 50% in size)
Outline: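 Compounds were pin-transferred onto VDR-bla cells plated 4 h earlier; following 16 h incubation at 37C, cell viability was quantified by CellTiter-Glo luminescence after 30 min at room temperature.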

[6] = qHTS assay to identify small molecule antagonists of the vitamin D receptor (VDR) signaling pathway - cell viability counter screen (AID 743225; active = well fitted curve in the direction sought with a large enough effect in the repeat runs; an effect the other way counts as inactive or inconclusive; note: nearly all actives have a fitted effect of over 50% in size)
Outline: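 Read-out: CellTiter-Glo luminescence measured 30 min after reagent addition at room temperature. Cells were VDR-bla HEK 293T exposed 16 h at 37C, 5% CO2, to compound with 3 nM final calcitriol agonist.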

[7] = qHTS assay to identify small molecule agonists of the NFkB signaling pathway - cell viability counter screen (AID 1159515); note: series mostly up to about 61 µM; nearly all actives have a fitted effect of over 55% in size
Outline: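 Parallel cytotoxicity counter screen in ME-180 cells carrying an NFkB-response-element beta-lactamase reporter, 2,000 cells/well. Compound exposure lasted 5 hr at 37 C, 5% CO2. Cell viability was quantified by CellTiter-Glo luminescence.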

[8] = qHTS assay to identify small molecule agonists of the endoplasmic reticulum stress response signaling pathway - cell viability counter screen (AID 1159517);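 note: HeLa cells carrying an ER stress response element beta-lactamase reporter; series mostly up to about 61 µM; nearly all actives have a fitted effect of over 50% in size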
Outline: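 After overnight attachment, ESRE-bla HeLa cells were treated with Tox21 library compounds for 5 hr. CellTiter-Glo luminescence, read 30 min post-addition at room temperature, reported viability.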

[9] = qHTS assay to identify small molecule antagonists of the retinoid-related orphan receptor gamma (ROR-gamma) signaling pathway - cell viability counter screen (AID 1159520; active = well fitted curve in the direction sought with a large enough effect in the repeat runs; an effect the other way counts as inactive or inconclusive; note: nearly all actives have a fitted effect of over 50% in size)
Outline: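 Cytotoxicity was read from cellular ATP (CellTiter-Glo luminescence) after 16 hr at 37 C with 1 uM doxycycline induction. The inducer was added 2 hr after compound transfer to Tet-on ROR gamma CHO cells.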

[10] = target: Nuclear receptor ROR-gamma (Homo sapiens) (UniProt P51449); test: qHTS assay to identify small molecule antagonists of the retinoid-related orphan receptor gamma (ROR-gamma) signaling pathway (AID 1159521; active = well fitted curve in the direction sought with a large enough effect in the repeat runs; an effect the other way counts as inactive or inconclusive)
Outline: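 CHO Tet-on RORγ, RORE-luc reporter. Cpd 2 h pre-incubation, then dox hyclate 1 uM final, 16 h, 37 C/5% CO2. ONE-Glo luminescence; decrease = antagonist.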

[11] = qHTS assay to identify small molecule agonists of the AP-1 signaling pathway - cell viability counter screen (AID 1159525); note: nearly all actives have a fitted effect of over 55% in size
Outline: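 Intracellular ATP by Cell Titer Glo luminescence (30 min, RT) in the same ME-180 AP-1-bla wells after the 5 h compound exposure at 37 °C. Normalised to tetra n-octyl ammonium bromide and DMSO controls.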

[12] = qHTS assay to identify small molecule agonists of the AP-1 signaling pathway (AID 1159526); note: potency is the fitted concentration of half-maximal effect
[13] = target: Retinoic acid receptor RXR-alpha (Homo sapiens) (UniProt P19793); test: qHTS assay to identify small molecule agonists of the RXR signaling pathway (AID 1159527); note: nearly all actives have a fitted effect of over 35% in size
Outline: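 Read-out: beta-lactamase FRET ratio (405 nm excitation, 460 and 530 nm emission) after 2 hr substrate loading at room temperature. Cells were RXR-alpha-UAS-bla HEK 293T treated with compounds for 16 hr in 2% charcoal-stripped FBS medium.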

[14] = qHTS assay to identify small molecule agonists of the RXR signaling pathway - cell viability counter screen (AID 1159529; active = well fitted curve in the direction sought with a large enough effect in the repeat runs; an effect the other way counts as inactive or inconclusive)
Outline: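 HEK 293T RXRa-bla cells, 2% CS-FBS; 5 h settle; cpd 16 h 37 C, 5% CO2; CellTiter-Glo 30 min RT, luminescence. Tetraoctyl ammonium bromide as positive control.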

[15] = target: Peroxisome proliferator-activated receptor delta (Homo sapiens) (UniProt Q03181); test: qHTS assay to identify small molecule agonists of the peroxisome proliferator-activated receptor delta (PPARd) signaling pathway (AID 743212);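 note: HEK293H cells with PPARd UAS beta-lactamase reporter GeneBLAzer system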
Outline: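 Steps: seed PPARd-bla HEK293H cells; incubate 5 h, 37 C, 5% CO2; add compounds in DMSO; incubate, 37 C; add LiveBLAzer B/G FRET substrate; hold 2 h at room temperature; measure fluorescence.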

[16] = target: Peroxisome proliferator-activated receptor delta (Homo sapiens) (UniProt Q03181); test: qHTS assay to identify small molecule antagonists of the peroxisome proliferator-activated receptor delta (PPARd) signaling pathway (AID 743215; active = well fitted inhibition curve with a large enough effect in the signal ratio in the repeat runs, not every such curve was filed as active; the % refers to the signal ratio;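 note: cells stimulated with agonist L165041 at 300 nM final during compound exposure; series mostly up to about 62 µM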)
Outline: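 Plated HEK293H PPARd-bla cells rested 5 h at 37 C and 5% CO2. Compound, then agonist L165041 at 300 nM final, was added; 17 h at 37 C followed. Substrate loading, 2 h room temperature, fluorescence measured.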

[17] = target: Bile acid receptor (Homo sapiens) (UniProt Q96RI1); test: qHTS assay to identify small molecule antagonists of the farnesoid-X-receptor (FXR) signaling pathway (AID 743217; active = well fitted inhibition curve with a large enough effect in the signal ratio in the repeat runs, not every such curve was filed as active; the % refers to the signal ratio)
Outline: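 Screen of the Tox21 10K library in quantitative HTS format using FXR-UAS-bla HEK 293T reporter cells. Agonist chenodeoxycholic acid, 50 uM final, added with compounds; 16 h incubation at 37 °C; beta-lactamase FRET fluorescence measured.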

[18] = target: Bile acid receptor (Homo sapiens) (UniProt Q96RI1); test: qHTS assay to identify small molecule agonists of the farnesoid-X-receptor (FXR) signaling pathway (AID 743220; active = well fitted activation curve with a large enough effect in the signal ratio in the repeat runs, not every such curve was filed as active; the % refers to the signal ratio)
Outline: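 FXR-UAS-bla HEK 293T cells carrying a UAS-driven beta-lactamase reporter were plated for 5 h at 37C/5% CO2, then exposed to DMSO-dissolved Tox21 10K compounds for 16 h at 37C. A LiveBLAzer B/G FRET substrate was loaded for 2 h at room temperature before fluorescence reading.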

[19] = qHTS assay to identify small molecule antagonists of the farnesoid-X-receptor (FXR) signaling pathway - cell viability counter screen (AID 743221; active = well fitted cell-killing curve with a large enough effect in the repeat runs, not every such curve was filed as active; note: nearly all actives have a fitted effect of over 50% in size)
Outline: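 Luminescence from CellTiter-Glo measures cytotoxicity in GeneBLAzer FXR-UAS-bla HEK 293T cells. Cells were exposed to compounds with 50 uM chenodeoxycholic acid (final) for 16 h at 37 C, in wells also used for the reporter readout.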

Sequence of Vitamin D3 receptor (Homo sapiens) (P11473 whole entry, looked up): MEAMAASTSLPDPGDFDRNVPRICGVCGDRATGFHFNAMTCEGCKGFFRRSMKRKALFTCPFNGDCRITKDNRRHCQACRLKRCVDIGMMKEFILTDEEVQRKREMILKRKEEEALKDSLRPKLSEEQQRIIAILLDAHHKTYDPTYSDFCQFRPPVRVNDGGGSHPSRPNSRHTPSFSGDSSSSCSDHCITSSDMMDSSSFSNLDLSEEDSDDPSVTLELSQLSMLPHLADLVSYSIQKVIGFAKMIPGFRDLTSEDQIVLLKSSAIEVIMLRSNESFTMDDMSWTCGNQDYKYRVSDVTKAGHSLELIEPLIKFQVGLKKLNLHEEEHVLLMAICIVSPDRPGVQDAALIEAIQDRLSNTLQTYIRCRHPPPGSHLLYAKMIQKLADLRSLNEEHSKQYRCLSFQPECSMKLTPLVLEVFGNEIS
Sequence of Bile acid receptor (Homo sapiens) (Q96RI1 whole entry, looked up): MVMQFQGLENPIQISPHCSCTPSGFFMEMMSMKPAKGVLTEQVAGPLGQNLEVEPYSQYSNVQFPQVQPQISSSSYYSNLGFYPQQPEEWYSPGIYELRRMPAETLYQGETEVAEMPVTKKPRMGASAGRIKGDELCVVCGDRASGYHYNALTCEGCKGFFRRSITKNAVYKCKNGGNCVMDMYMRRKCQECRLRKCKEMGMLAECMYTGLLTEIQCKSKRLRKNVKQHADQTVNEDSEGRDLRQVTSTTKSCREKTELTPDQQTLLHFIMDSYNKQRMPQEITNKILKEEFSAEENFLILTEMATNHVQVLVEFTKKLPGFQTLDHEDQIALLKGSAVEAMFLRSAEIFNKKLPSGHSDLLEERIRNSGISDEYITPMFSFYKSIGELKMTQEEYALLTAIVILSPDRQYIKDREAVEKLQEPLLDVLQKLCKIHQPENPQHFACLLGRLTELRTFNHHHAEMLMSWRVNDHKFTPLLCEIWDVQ
Sequence of Peroxisome proliferator-activated receptor delta (Homo sapiens) (Q03181 whole entry, looked up): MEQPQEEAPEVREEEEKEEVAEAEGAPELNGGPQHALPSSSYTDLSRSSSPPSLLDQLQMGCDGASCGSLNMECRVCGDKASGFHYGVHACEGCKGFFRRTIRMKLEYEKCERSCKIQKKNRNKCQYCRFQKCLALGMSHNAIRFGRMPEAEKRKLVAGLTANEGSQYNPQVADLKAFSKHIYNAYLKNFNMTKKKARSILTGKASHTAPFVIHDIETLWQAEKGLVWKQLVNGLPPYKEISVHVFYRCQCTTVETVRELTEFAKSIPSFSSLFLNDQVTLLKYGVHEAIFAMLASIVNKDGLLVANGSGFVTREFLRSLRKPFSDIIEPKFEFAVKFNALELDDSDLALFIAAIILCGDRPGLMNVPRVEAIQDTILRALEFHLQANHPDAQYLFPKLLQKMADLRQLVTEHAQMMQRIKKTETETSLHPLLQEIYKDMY
Sequence of Retinoic acid receptor RXR-alpha (Homo sapiens) (P19793 whole entry, looked up): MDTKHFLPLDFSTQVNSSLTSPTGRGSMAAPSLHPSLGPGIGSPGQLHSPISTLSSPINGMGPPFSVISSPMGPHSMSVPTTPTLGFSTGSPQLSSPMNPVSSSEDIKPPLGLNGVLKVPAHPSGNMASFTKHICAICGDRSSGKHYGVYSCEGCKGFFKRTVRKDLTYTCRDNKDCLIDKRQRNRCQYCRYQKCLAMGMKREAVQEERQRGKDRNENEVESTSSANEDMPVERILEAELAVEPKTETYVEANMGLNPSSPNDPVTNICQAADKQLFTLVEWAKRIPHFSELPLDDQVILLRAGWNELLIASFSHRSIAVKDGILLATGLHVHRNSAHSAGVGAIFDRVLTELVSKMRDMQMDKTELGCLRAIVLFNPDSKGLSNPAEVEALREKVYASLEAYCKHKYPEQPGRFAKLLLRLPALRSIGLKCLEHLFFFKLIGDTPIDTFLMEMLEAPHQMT

CCCCCCCCOCCC#N
outcome [1]: inactive | outcome [2]: inactive | outcome [3]: inactive | outcome [4]: inactive | outcome [5]: inactive | outcome [6]: inactive | outcome [7]: inactive | outcome [8]: inactive | outcome [9]: inactive | outcome [10]: inactive | outcome [11]: inactive | Potency [12]: inactive | Potency [13]: inactive | Potency [14]: inactive

CCCCCCCCCCCCCCCC/C=C/C1CC(=O)OC1=O (stereo unspecified)
outcome [15]: inactive | outcome [1]: inactive | outcome [16]: inactive | outcome [17]: inactive | outcome [2]: inactive | outcome [18]: inactive | outcome [19]: inactive | outcome [3]: inactive | outcome [5]: inactive | outcome [6]: inactive | outcome [7]: inactive | outcome [8]: inactive | outcome [10]: inactive | outcome [11]: inactive | Potency [12]: 16.9 µM (active) | Potency [13]: inactive | Potency [14]: inactive

CCCOc1ccc(C(=O)OCCN(CC)CC)cc1N
outcome [15]: inactive | outcome [1]: inactive | outcome [16]: inactive | outcome [2]: inactive | outcome [19]: inactive | outcome [3]: inactive | outcome [4]: inactive | outcome [6]: inactive | outcome [7]: inactive | outcome [8]: inactive | outcome [9]: inactive | outcome [10]: inactive | outcome [11]: inactive | Potency [12]: inactive | Potency [13]: inactive | Potency [14]: inactive

COc1ccccc1N1CCN(CC(O)COc2cc(OC)c(OC)c(OC)c2)CC1 (stereo unspecified)
outcome [15]: inactive | outcome [16]: inactive | outcome [2]: inactive | outcome [19]: inactive | outcome [5]: inactive | outcome [6]: inactive | outcome [7]: inactive | outcome [8]: inactive | outcome [9]: inactive | outcome [10]: inactive | outcome [11]: inactive | Potency [12]: inactive | Potency [13]: inactive | Potency [14]: inactive

C[C@@H]1CC[C@@]2(OC1)O[C@H]1C[C@H]3[C@@H]4CC[C@H]5C[C@@H](O)CC[C@]5(C)[C@H]4CC(=O)[C@]3(C)[C@H]1[C@@H]2C
activation [15]: 0.168% [at 5.95 µM] | viability change, negative = cytotoxic [1]: 11.9% [at 6.26 µM] | ratio activity, negative = inhibition [16]: 2.62% [at 6.26 µM] | activity change, negative = inhibition [17]: 10.4% [at 5.95 µM] | viability change, negative = cytotoxic [2]: 12.5% [at 5.95 µM] | activation [18]: 2.31% [at 5.95 µM] | activity change, negative = cytotoxicity [5]: 4.49% [at 5.95 µM] | viability change, negative = cytotoxic [6]: -3.49% [at 6.95 µM] | activity, negative = cytotoxic [7]: 6.74% [at 6.95 µM] | activity change, negative = cytotoxicity [8]: -1.94% [at 6.95 µM] | activity, negative = cytotoxicity [9]: 4% [at 8.39 µM] | activity change, negative = inhibition [10]: 0.0168% [at 8.39 µM] | viability change, negative = cytotoxic [11]: 2.16% [at 6.97 µM] | activation [12]: -4.54% [at 6.97 µM] | activation [13]: 2.2% [at 6.98 µM] | activity change, negative = cytotoxicity [14]: -0.0245% [at 6.97 µM]

N#Cc1ccccc1C#N
outcome [15]: inactive | outcome [1]: inactive | outcome [16]: inactive | outcome [2]: inactive | outcome [4]: inactive | outcome [5]: inactive | outcome [6]: inactive | outcome [7]: inactive | outcome [8]: inactive | outcome [9]: inactive | outcome [10]: inactive | outcome [11]: inactive | Potency [12]: inactive | Potency [13]: inactive

Cc1ccc(S(=O)(=O)NC(=O)NN2CC3CCCC3C2)cc1 (stereo unspecified)
outcome [15]: inactive | outcome [1]: inactive | outcome [16]: inactive | outcome [2]: inactive | outcome [3]: inactive | outcome [4]: inactive | outcome [5]: inactive | outcome [6]: inactive | outcome [7]: inactive | outcome [8]: inactive | outcome [10]: inactive | outcome [11]: inactive | Potency [12]: inactive | Potency [13]: inactive

CCc1ncc(C)[nH]1
outcome [15]: inactive | outcome [1]: inactive | outcome [16]: inactive | outcome [2]: inactive | outcome [18]: inactive | outcome [19]: inactive | outcome [3]: inactive | outcome [4]: inactive | outcome [6]: inactive | outcome [7]: inactive | outcome [8]: inactive | outcome [9]: inactive | outcome [10]: inactive | outcome [11]: inactive | Potency [12]: inactive | Potency [13]: inactive | Potency [14]: inactive

CC(C)(O)c1ccc(C(C)(C)O)cc1
outcome [1]: inactive | outcome [2]: inactive | outcome [19]: inactive | outcome [3]: inactive | outcome [5]: inactive | outcome [6]: inactive | outcome [7]: inactive | outcome [8]: inactive | outcome [9]: inactive | outcome [10]: inactive | outcome [11]: inactive | Potency [12]: inactive | Potency [13]: inactive | Potency [14]: inactive

O=C1c2ccccc2C(=O)N1CO
outcome [15]: inactive | outcome [16]: inactive | outcome [2]: inactive | outcome [19]: inactive | outcome [5]: inactive | outcome [7]: inactive | outcome [8]: inactive | outcome [10]: inactive | Potency [12]: inactive | Potency [13]: inactive

— PubChem BioAssay (Tox21)
